Reference: PubChem BioAssay
Results filed as inconclusive are left out. Activity calls are given as the source filed them.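 How the source made its calls, unless noted: active means cell viability at or below a set limit in both duplicate runs, the limit being the all-compound median minus 4 SD (cut at about 23% in these data, passing the limit was not always enough); inconclusive means no clear call, values can overlap the other calls; inactive means the rest.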

Tests used:
[1] = Her2 expression decrease, cell viability multiplex – SKBR3 breast tumor cells, AlphaScreen, ATP viability, primary screen (AID 461;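 active means Her2 level under about 52% in both replicate screens, with viability over 70% of control, limit read from the data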;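 on Her2 level: lower value means less Her2 protein in the cells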;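 on viability: percent of carrier control wells set as 100% viability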); details: SKBR3 Her2 protein level, 18-24 h, measured here: SKBR3 viability, ATP luminescence, at 10 µM
[2] = target: Receptor tyrosine-protein kinase erbB-2 (Homo sapiens) (UniProt P04626); assay: as above; details: 18-24 h, at 10 µM, stronger effect = lower value
Chain of Receptor tyrosine-protein kinase erbB-2 (Homo sapiens) (P04626 whole entry, looked up): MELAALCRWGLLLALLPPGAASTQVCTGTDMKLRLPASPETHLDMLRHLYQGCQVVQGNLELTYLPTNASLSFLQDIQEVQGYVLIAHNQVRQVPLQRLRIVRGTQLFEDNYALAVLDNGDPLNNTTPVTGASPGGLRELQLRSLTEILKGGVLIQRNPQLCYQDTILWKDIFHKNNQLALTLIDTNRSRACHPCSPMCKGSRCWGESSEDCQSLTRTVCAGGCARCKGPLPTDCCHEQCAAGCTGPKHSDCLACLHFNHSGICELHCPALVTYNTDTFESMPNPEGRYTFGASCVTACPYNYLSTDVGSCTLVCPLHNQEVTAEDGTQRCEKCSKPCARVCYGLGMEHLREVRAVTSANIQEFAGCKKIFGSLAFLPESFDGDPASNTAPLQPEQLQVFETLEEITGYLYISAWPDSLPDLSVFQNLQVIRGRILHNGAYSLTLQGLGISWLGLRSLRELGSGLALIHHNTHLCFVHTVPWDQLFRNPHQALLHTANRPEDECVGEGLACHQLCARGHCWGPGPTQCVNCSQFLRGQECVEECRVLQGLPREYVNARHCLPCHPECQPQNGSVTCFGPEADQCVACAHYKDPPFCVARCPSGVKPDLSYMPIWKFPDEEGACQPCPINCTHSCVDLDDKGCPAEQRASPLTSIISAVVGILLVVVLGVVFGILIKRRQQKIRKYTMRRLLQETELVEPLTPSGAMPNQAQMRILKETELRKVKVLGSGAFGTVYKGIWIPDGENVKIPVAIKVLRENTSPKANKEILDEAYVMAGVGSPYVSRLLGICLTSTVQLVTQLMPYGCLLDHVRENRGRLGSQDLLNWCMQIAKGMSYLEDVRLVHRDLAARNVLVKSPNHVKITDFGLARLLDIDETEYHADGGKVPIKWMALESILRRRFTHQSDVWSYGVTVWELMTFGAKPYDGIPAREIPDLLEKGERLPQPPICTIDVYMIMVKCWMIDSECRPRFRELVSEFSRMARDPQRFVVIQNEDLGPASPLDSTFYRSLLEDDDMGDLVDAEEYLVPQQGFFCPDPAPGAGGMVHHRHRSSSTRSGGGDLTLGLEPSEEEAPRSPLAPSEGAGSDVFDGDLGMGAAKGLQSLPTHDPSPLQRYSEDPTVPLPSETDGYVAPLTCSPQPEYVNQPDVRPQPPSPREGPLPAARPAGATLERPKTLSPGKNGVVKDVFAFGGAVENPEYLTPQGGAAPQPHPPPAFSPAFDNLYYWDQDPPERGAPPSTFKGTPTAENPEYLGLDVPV

[3] = reduced viability of SK-BR-3 breast cancer cells – cell-based, 24 h, human, pilot screen (AID 572;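 active means viability at or below 10% of carrier control in both of two separate runs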;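 further: compound exposure lasted between 18 and 24 h rather than exactly 24 h; 100% = carrier-treated control wells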); details: SK-BR-3 viability, CellTiter-Glo luminescence, at 10 µM, stronger effect = lower value
[4] = HUVEC growth inhibition – cell-based, human, primary screen (AID 575;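 active means viability at or below 30% in both replicate assays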;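 further: 100% = median of untreated cell wells with 0.1% DMSO on each plate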); details: HUVEC proliferation, CellTiter-Glo luminescence, 72 h; at 10 µM; stronger effect = lower value
[5] = H69AR cell proliferation blockers – human, duplicate replicates, primary screen (AID 580;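 active means viability at or under a set limit in both replicates, limit being median viability minus 3 SD, cut at about 48% in these data, passing the limit was not always enough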;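 further: 100% = mean luminescence of untreated wells and 0% = no signal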); details: H69AR lung tumor cells viability, ATP luminescence, 72 h; at 10 µM; stronger effect = lower value
[6] = MRP1 drug-resistance reversers in H69AR cells – cell-based, doxorubicin co-treatment, pilot screen (AID 601;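 active means viability loss from added drug above about 55%, and viability with drug at most 40%, in both replicates, limit read from the data, passing the limit was not always enough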); details: CellTiter-Glo, 72 h, at 10 µM; for differential viability (reversal): stronger effect = higher value
[7] = yeast transport mutant growth inhibition pilot in 384-well plates, post-Golgi transport modulator project (AID 636; in the data active means inhibition above about 31%); details: absorbance 615 nm, about 18 h, stronger effect = higher value
[8] = growth suppression of yeast trafficking mutant, preliminary HTS, modulators of trafficking downstream of Golgi apparatus project, 1536-format plate, OD 615 nm (AID 637; in the data active means inhibition above about 30%); details: yeast transport mutant growth, absorbance 615 nm, 18 h; stronger effect = higher value
[9] = S. cerevisiae growth inhibition in permissive medium (OD615), pilot counter-assay for S. cerevisiae lifespan shortening project, permissive growth control (AID 705;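 active means growth inhibition above 25% in both replicates, a cutoff set 3 SD above the mean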); details: OD615, 24 h, at 10 µM, stronger effect = higher value
[10] = S. cerevisiae growth inhibition in restrictive medium, OD615, pilot screen, restrictive growth control, yeast lifespan reduction project (AID 706;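 active means growth inhibition above a set limit, 3 SD over mean compound inhibition, in both replicates, cut at about 43% in these data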;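 further: modified DeaD lifespan yeast strain shifted to restrictive glucose medium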); details: OD615, 48 h, at 10 µM, stronger effect = higher value
[11] = doxorubicin toxicity protection in MRP-1 cells – H69AR cells, CellTiter-Glo, duplicate, MRP-1 activator project, pilot screen (AID 807;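 active means viability increase at or above a cutoff of the median across tested compounds plus 3 SD, cut at about 8.5% in these data, passing the limit was not always enough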;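 further: compound pretreatment 18-22 h then 72 h combined with doxorubicin; 0% = doxorubicin alone and 100% = vehicle without doxorubicin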); details: H69AR viability with doxorubicin, CellTiter-Glo luminescence; at 10 µM; stronger effect = higher value
[12] = viability of HCT116 without oncogenic beta-catenin – human colon tumor cells, pilot screen (AID 823); details: HCT116 beta-catenin knockout viability, CellTiter-Glo, 60 h; at 10 µM; stronger effect = lower value;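 further: 0% = wells killed by 20 µM Hyamine and 100% = untreated DMSO cell wells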
[13] = viability of PTEN-null HCT116 cells – cell-based, HCT116 clonal line, CellTiter-Glo, pilot screen (AID 824;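 active means viability at or below 27.92% in each of two runs, the all-compound median minus 4 SD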;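 further: 0% = 20 µM Hyamine control and 100% = vehicle cell control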); details: HCT116 PTEN-deleted viability, 60 h, at 10 µM, stronger effect = lower value
[14] = RAM pathway blockade in budding yeast – dse1pr::URA3 reporter, 5-FOA selection, pilot screen (AID 869;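 active means inhibition over a set limit, the all-compound mean plus 3 SD, in both replicate runs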;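 further: 0% = DMSO wells with no growth and 100% = 10 µM 1-NA-PP1 with full growth; RAM network block rescues cells from 5-FOA so hits raise OD615 growth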); details: S. cerevisiae dse1pr::URA3 5-FOA growth, OD615, 2 d; at 10 µM; stronger effect = higher value; strain carries analog-sensitive mutant Cbk1 kinase
[15] = RAM signaling pathway blockade in yeast – S. cerevisiae, Pdr1DBD-CYC8 efflux-inhibited sensitized strain, primary screen (AID 1298;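 active means RAM network inhibition above 8.4% in each of two replicates, 3 SD over the compound average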;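 further: 0% = DMSO untreated cells without growth and 100% = 10 µM 1-NA-PP1 full growth; higher means more yeast growth rescued from 5-FOA killing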); details: S. cerevisiae cbk1-as DSE1-URA3 strain, 5-FOA growth OD615, 2 d; at 50 µM; stronger effect = higher value
[16] = H69AR cells + 2 uM doxorubicin, measured here: viability with 2 uM doxorubicin, stronger effect = lower value
[17] = H69AR cells, compound alone cytotoxicity

Compound | viability [1] | Her2 level [2] | viability [3] | viability [4] | viability [5] | differential viability (reversal) ([6]; H69AR cells + 2 uM doxorubicin) | viability [6, 16] | viability [6, 17] | inhibition [7] | inhibition [8] | growth inhibition [9] | growth inhibition [10] | viability increase [11] | viability [12] | viability [13] | inhibition [14] | RAM network inhibition [15]
CCOc1ccc(Cn2nnc(C(=O)Nc3ccc(OC)cc3OC)c2N)cc1 | 96.5% | 102% (inactive) | 96.5% (inactive) | 67.5% (inactive) | 102% (inactive) | 2.46% (inactive) | 99.8% | 102% | -1.07% (inactive) | -5.9% (inactive) | -10.3% (inactive) | -9.57% (inactive) | -4.36% (inactive) | 83.3% (inactive) | 82.8% (inactive) | 3.14% (inactive) | 4.87% (inactive)
O=C(NCCN1CCCCCC1)c1ccc(CS(=O)(=O)c2ccc(Br)cc2)o1 | 86.5% | 104% (inactive) | 86.5% (inactive) | 86.2% (inactive) | 91% (inactive) | 7.95% (inactive) | 83.1% | 91% | 0.8% (inactive) | 2.5% (inactive) | -6.86% (inactive) | -14.6% (inactive) | -3.11% (inactive) | 78% (inactive) | 82.6% (inactive) | -0.1% (inactive) | 4.63% (inactive)
CCOC(=O)N1CCC(Nc2nc3ccccc3n3cnnc23)CC1 | 94% | 89.5% (inactive) | 94% (inactive) | 85.8% (inactive) | 87.1% (inactive) | 5.21% (inactive) | 81.9% | 87.1% | -0.13% (inactive) | 3.17% (inactive) | 0.55% (inactive) | -10.8% (inactive) | -4.12% (inactive) | 102% (inactive) | 95.2% (inactive) | 1.23% (inactive) | 4.35% (inactive)
Cc1ccc(-c2nc3cnccn3c2Nc2ccc3c(c2)OCO3)o1 | 91.5% | 90.5% (inactive) | 91.5% (inactive) | 92.4% (inactive) | 77.7% (inactive) | -13.6% (inactive) | 91.3% | 77.7% | -6.53% (inactive) | -2.83% (inactive) | -15.8% (inactive) | 3.3% (inactive) | -3.1% (inactive) | 95.8% (inactive) | 91.9% (inactive) | 1.34% (inactive) | 12.5% (inactive)
CC1=C(C(=O)OC(C)C)C(c2cccc(F)c2)n2ncnc2N1 (stereo not given) | 103% | 112% (inactive) | 103% (inactive) | 101% (inactive) | 90.7% (inactive) | -1.02% (inactive) | 91.7% | 90.7% | 0.27% (inactive) | 3.83% (inactive) | -7.79% (inactive) | -4.85% (inactive) | 0.62% (inactive) | 103% (inactive) | 100% (inactive) | 1.74% (inactive) | 5.32% (inactive)
COc1cccc(-c2nc(CS(=O)(=O)CC(=O)NCc3ccc(Cl)cc3)c(C)o2)c1 | 72.5% | 71% (inactive) | 72.5% (inactive) | 42.8% (inactive) | 87.9% (inactive) | 10.1% (inactive) | 77.8% | 87.9% | 0.4% (inactive) | -2.3% (inactive) | -8.85% (inactive) | -2.68% (inactive) | -3.55% (inactive) | 87.1% (inactive) | 89.3% (inactive) | 2.36% (inactive) | 5.41% (inactive)
COc1ccc(NC(=O)c2cc(C3CC3)on2)c(OC)c1 | 96.5% | 91.5% (inactive) | 96.5% (inactive) | 86.7% (inactive) | 91.2% (inactive) | -7.87% (inactive) | 99.1% | 91.2% | 0% (inactive) | 1.17% (inactive) | 4.41% (inactive) | 9.96% (inactive) | -1.92% (inactive) | 101% (inactive) | 92.2% (inactive) | -0.14% (inactive) | 4.64% (inactive)
Cc1cc(C)c(NC(=O)Cn2cc3c(n2)CCCC3)c(C)c1 | 87.5% | 103% (inactive) | 87.5% (inactive) | 104% (inactive) | 96.5% (inactive) | -3.94% (inactive) | 100% | 96.5% | -6% (inactive) | 5.74% (inactive) | 6.13% (inactive) | 12.4% (inactive) | -0.84% (inactive) | 109% (inactive) | 94.9% (inactive) | 2.3% (inactive) | 4.34% (inactive)
O=C(Cc1cccs1)Nc1ccccc1NC(=O)Cc1cccs1 | 81% | 87.5% (inactive) | 81% (inactive) | 107% (inactive) | 94.7% (inactive) | 3.74% (inactive) | 91% | 94.7% | -1.15% (inactive) | -7.83% (inactive) | -1.23% (inactive) | -8.9% (inactive) | -4% (inactive) | 92% (inactive) | 91.9% (inactive) | 0.905% (inactive) | -0.25% (inactive)
Nc1cccc2c1C(=O)N(c1ccccc1)C2=O | 95% | 97% (inactive) | 95% (inactive) | 91.4% (inactive) | 98.8% (inactive) | 14.7% (inactive) | 84.1% | 98.8% | -3.87% (inactive) | -1.48% (inactive) | -10.6% (inactive) | -8.73% (inactive) | -2.17% (inactive) | 106% (inactive) | 95.2% (inactive) | 1.5% (inactive) | 0.47% (inactive)
